Data as given in PubChem BioAssay.
Activity calls are given as the source filed them.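 The calls were made as follows, unless noted: active = viability loss from added drug above about 55%, and viability with drug at most 40%, in both replicates (limit read from the data, passing the limit was not always enough); inconclusive = both conditions met in only one replicate; inactive = neither replicate meets both conditions.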

Assay: H69AR cell proliferation blockers – human, duplicate replicates, primary screen (AID 580;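 active = viability at or under a set limit in both replicates, limit being median viability minus 3 SD, cut at about 48% in these data, passing the limit was not always enough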;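 also: 100% = mean luminescence of untreated wells and 0% = no signal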)
Details: H69AR lung tumor cells viability, ATP luminescence, 72 h; at 10 µM; hits give low values

Row | SMILES | viability
1 | Cc1nccn1CCCN1C(=O)OC2(CCCCC2)C1(C)O (stereo not given) | 98.5% (inactive)
2 | CCOC(=O)/C=C1\SCC(=O)N1Cc1nnc(-c2ccccc2Br)o1 | 91.3% (inactive)
3 | Cc1ccc(S(=O)(=O)N2CCN(C(=O)c3cc(=O)[nH]c4ccccc34)CC2)c(C)c1 | 83.3% (inactive)
4 | OC(CCCN1CCC(O)(c2ccc(Cl)cc2)CC1)c1ccc(F)cc1 (stereo not given) | 66.1% (inactive)
5 | CCCC(=O)n1nc(-c2ccc(OC)cc2)nc1N | 105% (inactive)
6 | Cc1ccc(-c2nn(-c3ccccc3)cc2/C=C(\C#N)c2cccc(C#N)c2)o1 | 71.6% (inactive)
7 | Fc1cccc(NCc2cn3ccccc3n2)c1 | 87.6% (inactive)
8 | CCCc1nc(NCc2ccncc2)c2nnn(Cc3ccccc3F)c2n1 | 54.5% (inactive)
9 | O=C1OCCC1Sc1ncnc2sccc12 (stereo not given) | 104% (inactive)
10 | CCOC(=O)C1=C[C@]2(CC)CCCN3CCc4c(n1c1ccccc41)[C@@H]32 | 80.1% (inactive)
11 | C=CCNC(=O)c1ccc(Cl)cc1Cl | 97% (inactive)
12 | CCCC(=O)Nc1cc(-c2nnc(OC)c3ccccc23)ccc1N1CCOCC1 | 94.5% (inactive)
13 | COC(=O)C1C2C=CC3(CN(CC4CCCO4)C(=O)C13)O2 (stereo not given) | 102% (inactive)
14 | Cc1cc(C(C)(C)C)cc(C)c1CC1=NCCN1 | 89.9% (inactive)
15 | CCCn1c(=O)c2[nH]c(C3CCCC3)nc2n(CCC)c1=O | 70.7% (inactive)
16 | c1ccc(OCc2nc(-c3ccccc3)no2)cc1 | 93.5% (inactive)
17 | C=CCn1c(SCC(=O)NCC2CCCO2)nc2scc(-c3ccco3)c2c1=O (stereo not given) | 92.9% (inactive)
18 | COC(=O)Cc1c(C)nc2nc[nH]n2c1=O | 105% (inactive)
19 | CCOCCCn1c(=NC(C)=O)c(C(=O)OCC)cc2c(=O)n3ccccc3nc21 | 90.5% (inactive)
20 | Cc1ccc(N2CCN(c3ccc(C)cc3)C(CC(=O)O)C2=O)cc1 (stereo not given) | 97.4% (inactive)

Row | SMILES | viability
21 | C[C@@H]1C[C@H]2[C@@H]3C[C@H](F)C4=CC(=O)C=C[C@]4(C)[C@@]3(F)[C@@H](O)C[C@]2(C)[C@@]1(O)C(=O)COC(=O)C(C)(C)C | 79.5% (inactive)
22 | CC(C)N(C(=O)N1CCC(c2nc(-c3ccncc3)no2)CC1)C(C)C | 102% (inactive)
23 | CCOc1cc2[nH]c(=O)n(CCCCC(=O)NCc3ccco3)c(=O)c2cc1OCC | 82.5% (inactive)
24 | Cc1ccc(C2C(C(=O)c3sc(C)nc3C)=C(O)C(=O)N2CCN(C)C)o1 (stereo not given) | 103% (inactive)
25 | COc1cc(C(=O)N2CCCC(c3nc(-c4cccs4)no3)C2)cc(OC)c1OC (stereo not given) | 89.7% (inactive)
26 | CC1Oc2ccccc2N(CC(=O)NCc2cccs2)C1=O (stereo not given) | 108% (inactive)
27 | Cn1c(=O)c2c(nc(CN3CCCCC3)n2CCCc2ccccc2)n(C)c1=O | 81.7% (inactive)
28 | O=C(O)CC1Sc2nc3ccccc3n2C1=O (stereo not given) | 102% (inactive)
29 | CCN(CC)S(=O)(=O)c1ccc(F)c(C(=O)NCCC(C)C)c1 | 90.9% (inactive)
30 | CCOC(=O)n1c(=O)oc2cc(S(=O)(=O)N3CCCCC3)ccc21 | 90.2% (inactive)
31 | COC(=O)CCN(C(=O)c1ccc2c(c1)OCO2)c1ccccn1 | 98.5% (inactive)
32 | CC(C)NC(=O)c1ccccc1NC(=O)CCS(=O)(=O)Cc1ccccc1 | 87.7% (inactive)
33 | COc1cc(C2Oc3cc(C4Oc5cc(O)cc(O)c5C(=O)C4O)ccc3OC2CO)ccc1O (stereo not given) | 97.4% (inactive)
34 | CCOc1ccccc1N1CC(O)=C(c2nc3ccccc3s2)C1=N | 14.5% (active)
35 | CCOC(=O)N1CCC(NC(=O)Cc2ccc(-n3c(=O)[nH]c4ccccc4c3=O)cc2)CC1 | 96.4% (inactive)
36 | O=C(CSc1nc(-c2ccco2)cc(C(F)(F)F)n1)N1CCCc2ccccc21 | 84% (inactive)
37 | Cc1cccc(NC(=O)C2CCCN(C(=O)Nc3ccccc3)C2)c1C (stereo not given) | 96.2% (inactive)
38 | COc1ccc(C(=O)CSc2nnc(-c3ccc(C)cc3)o2)cc1 | 86.4% (inactive)
39 | O=C(NCc1nc2ccccc2[nH]1)c1ccc(Cl)c(S(=O)(=O)N2CCCC2)c1 | 96.8% (inactive)
40 | Cc1nc2scc(-c3ccco3)c2c(=O)n1/N=C/N(C)C | 95.3% (inactive)

Assay: MRP1 drug-resistance reversers in H69AR cells – cell-based, doxorubicin co-treatment, pilot screen (AID 601)
Details: H69AR cells + 2 uM doxorubicin, CellTiter-Glo, 72 h; at 10 µM; hits give high values

Row | SMILES | differential viability (reversal)
41 | Cc1nccn1CCCN1C(=O)OC2(CCCCC2)C1(C)O (stereo not given) | -3.27% (inactive)
42 | CCOC(=O)/C=C1\SCC(=O)N1Cc1nnc(-c2ccccc2Br)o1 | 3.01% (inactive)
43 | Cc1ccc(S(=O)(=O)N2CCN(C(=O)c3cc(=O)[nH]c4ccccc34)CC2)c(C)c1 | 3.45% (inactive)
44 | OC(CCCN1CCC(O)(c2ccc(Cl)cc2)CC1)c1ccc(F)cc1 (stereo not given) | -6.19% (inactive)
45 | CCCC(=O)n1nc(-c2ccc(OC)cc2)nc1N | 7% (inactive)
46 | Cc1ccc(-c2nn(-c3ccccc3)cc2/C=C(\C#N)c2cccc(C#N)c2)o1 | -1.65% (inactive)
47 | Fc1cccc(NCc2cn3ccccc3n2)c1 | -1.66% (inactive)
48 | CCCc1nc(NCc2ccncc2)c2nnn(Cc3ccccc3F)c2n1 | 8.61% (inactive)
49 | O=C1OCCC1Sc1ncnc2sccc12 (stereo not given) | 21.8% (inactive)
50 | CCOC(=O)C1=C[C@]2(CC)CCCN3CCc4c(n1c1ccccc41)[C@@H]32 | 16.4% (inactive)
51 | C=CCNC(=O)c1ccc(Cl)cc1Cl | 4.47% (inactive)
52 | CCCC(=O)Nc1cc(-c2nnc(OC)c3ccccc23)ccc1N1CCOCC1 | -7.97% (inactive)
53 | COC(=O)C1C2C=CC3(CN(CC4CCCO4)C(=O)C13)O2 (stereo not given) | -9.38% (inactive)
54 | Cc1cc(C(C)(C)C)cc(C)c1CC1=NCCN1 | 7.59% (inactive)
55 | CCCn1c(=O)c2[nH]c(C3CCCC3)nc2n(CCC)c1=O | 50.8% (inactive)
56 | c1ccc(OCc2nc(-c3ccccc3)no2)cc1 | 3.62% (inactive)
57 | C=CCn1c(SCC(=O)NCC2CCCO2)nc2scc(-c3ccco3)c2c1=O (stereo not given) | -1.34% (inactive)
58 | COC(=O)Cc1c(C)nc2nc[nH]n2c1=O | 9.79% (inactive)
59 | CCOCCCn1c(=NC(C)=O)c(C(=O)OCC)cc2c(=O)n3ccccc3nc21 | 43.1% (inactive)
60 | Cc1ccc(N2CCN(c3ccc(C)cc3)C(CC(=O)O)C2=O)cc1 (stereo not given) | 4.25% (inactive)

Row | SMILES | differential viability (reversal)
61 | C[C@@H]1C[C@H]2[C@@H]3C[C@H](F)C4=CC(=O)C=C[C@]4(C)[C@@]3(F)[C@@H](O)C[C@]2(C)[C@@]1(O)C(=O)COC(=O)C(C)(C)C | -7.82% (inactive)
62 | CC(C)N(C(=O)N1CCC(c2nc(-c3ccncc3)no2)CC1)C(C)C | -3.66% (inactive)
63 | CCOc1cc2[nH]c(=O)n(CCCCC(=O)NCc3ccco3)c(=O)c2cc1OCC | -12.7% (inactive)
64 | Cc1ccc(C2C(C(=O)c3sc(C)nc3C)=C(O)C(=O)N2CCN(C)C)o1 (stereo not given) | 3.58% (inactive)
65 | COc1cc(C(=O)N2CCCC(c3nc(-c4cccs4)no3)C2)cc(OC)c1OC (stereo not given) | 20.3% (inactive)
66 | CC1Oc2ccccc2N(CC(=O)NCc2cccs2)C1=O (stereo not given) | 13.8% (inactive)
67 | Cn1c(=O)c2c(nc(CN3CCCCC3)n2CCCc2ccccc2)n(C)c1=O | 0.72% (inactive)
68 | O=C(O)CC1Sc2nc3ccccc3n2C1=O (stereo not given) | 6.67% (inactive)
69 | CCN(CC)S(=O)(=O)c1ccc(F)c(C(=O)NCCC(C)C)c1 | 6.46% (inactive)
70 | CCOC(=O)n1c(=O)oc2cc(S(=O)(=O)N3CCCCC3)ccc21 | -0.62% (inactive)
71 | COC(=O)CCN(C(=O)c1ccc2c(c1)OCO2)c1ccccn1 | 7.88% (inactive)
72 | CC(C)NC(=O)c1ccccc1NC(=O)CCS(=O)(=O)Cc1ccccc1 | -1.34% (inactive)
73 | COc1cc(C2Oc3cc(C4Oc5cc(O)cc(O)c5C(=O)C4O)ccc3OC2CO)ccc1O (stereo not given) | 4.15% (inactive)
74 | CCOc1ccccc1N1CC(O)=C(c2nc3ccccc3s2)C1=N | -45.7% (inactive)
75 | CCOC(=O)N1CCC(NC(=O)Cc2ccc(-n3c(=O)[nH]c4ccccc4c3=O)cc2)CC1 | 7.9% (inactive)
76 | O=C(CSc1nc(-c2ccco2)cc(C(F)(F)F)n1)N1CCCc2ccccc21 | 2.16% (inactive)
77 | Cc1cccc(NC(=O)C2CCCN(C(=O)Nc3ccccc3)C2)c1C (stereo not given) | 5.37% (inactive)
78 | COc1ccc(C(=O)CSc2nnc(-c3ccc(C)cc3)o2)cc1 | -2.64% (inactive)
79 | O=C(NCc1nc2ccccc2[nH]1)c1ccc(Cl)c(S(=O)(=O)N2CCCC2)c1 | -3.96% (inactive)
80 | Cc1nc2scc(-c3ccco3)c2c(=O)n1/N=C/N(C)C | 2.7% (inactive)
